Rows were chosen to be rich in hits. Some 6.8% of all compounds tested hit in one or more screens of this group.
T cruzi growth-1: inhibitors of T. cruzi proliferation; T. cruzi beta-gal in NIH3T3, GalScreen luminescence, 90 h; inhibition, % at 8.34 µM; actives 5.9% (n = 77,000); AID 624255;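 active = mean inhibition above about 93%, with at least 55% of replicates each passing it, limit read from the data, passing the limit was not always enough; inconclusive = only one of those two conditions holds; inactive = neither condition holds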
Pf Dd2 inh: inhibitors of Plasmodium falciparum Dd2 growth | P. falciparum Dd2 growth, SYBR Green, 72 h; stronger effect = lower value | activity change, % at 10 µM | actives 2.3% (n = 94,000); in the data active = activity change below about -80%; inconclusive = no clear call, values can overlap the other calls
C diff growth: blocks growth of Clostridium difficile; growth activity, negative = inhibition, % at 16 µg/mL (by protocol); Clostridium difficile clinical isolate growth, OD600, 24 h; stronger effect = lower value; actives 0.25% (n = 86,000);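 active = mean growth activity at or below -80% and every replicate also at or below -80%; inconclusive = mean at or below -80% but some replicate above -80%; inactive = mean growth activity above -80%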;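 also: 0% = DMSO wells and -100% = levofloxacin 16 µg/mL wells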
T cruzi growth-2: inhibitors of T. cruzi proliferation; shares compounds with T cruzi growth-1; actives 72% (n = 5,600); inhibition, % at 8.35 µM; T. cruzi beta-gal in NIH3T3, GalScreen luminescence, 90 h; AID 651739;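 active = mean replicate inhibition above about 95% and at least 55% of replicates individually reaching it, limit read from the data; inconclusive = only one of the two criteria is met; inactive = neither criterion is met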
T cruzi growth-3: inhibitors of T. cruzi proliferation. shares compounds with T cruzi growth-1. T. cruzi beta-gal in NIH3T3, GalScreen luminescence, 90 h. inhibition, % at 2.09 µM. actives 21% (n = 5,600). AID 651740;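 active = mean inhibition above about 95%, with at least 55% of replicates also reaching it, limit read from the data; inconclusive = meets just one of the two conditions; inactive = meets neither condition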;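 also: plate controls were neutral control median for no effect and positive control median for full effect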
3T3 cytotox: kills mouse NIH/3T3 fibroblasts | shares compounds with T cruzi growth-1 | NIH/3T3 viability, CellTiter-Glo ATP luminescence, 90 h | cytotoxicity (signal decrease), % at 8.35 µM | actives 14% (n = 5,600) | AID 651742;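 active = mean signal decrease across replicates above about 35% based on untreated-well scatter, with enough replicates individually passing, limit read from the data; inconclusive = no rule stated though some were filed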;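 also: 0% = median of neutral control wells and 100% = median of positive control wells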
3T3 cytotox 2: NIH/3T3 (mouse) viability loss | actives 56% (n = 5,600) | inhibition, % at 24.9 µM | NIH/3T3 viability, CellTiter-Glo ATP luminescence, 90 h | shares compounds with T cruzi growth-1 | AID 651744;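 active = mean loss of cell viability signal at or above a set limit, and enough replicates individually reaching it; inconclusive = meets only the mean limit or only the replicate share; inactive = meets neither condition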;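 also: 0% = median of neutral control wells and 100% = median of positive control wells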
* marks the source's active call; other numbers are inactive results; u = inconclusive; x = no result given.

SMILES	T cruzi growth-1	Pf Dd2 inh	C diff growth	T cruzi growth-2	T cruzi growth-3	3T3 cytotox	3T3 cytotox 2
C[C@H]1CN([C@@H](C)CO)S(=O)(=O)c2ccc(C#CC3CC3)cc2O[C@@H]1CN(C)C(=O)C1CCC1	78	-40	-10	x	x	x	x
C[C@H]1CN([C@@H](C)CO)S(=O)(=O)c2ccc(C#Cc3ccccc3)cc2O[C@@H]1CN(C)C	102*	-51	5	105*	41	5	103*
C[C@H](CO)N1C[C@H](C)[C@H](CN(C)C(=O)C2CCCCC2)Oc2cc(-c3cccnc3)ccc2S1(=O)=O	76	-22	7	x	x	x	x
COCC#Cc1ccc2c(c1)O[C@@H](CN(C)CC1CC1)[C@@H](C)CN([C@H](C)CO)S2(=O)=O	x	-26	-3	x	x	x	x
CN1CCN(C(=O)C[C@H]2CC[C@@H]3[C@H](COC[C@H](O)CN3Cc3cccc(Cl)c3)O2)CC1	-39	6	x	x	x	x	x
CCC(=O)N1[C@@H](CO)[C@@H](c2ccc(-c3cccnc3)cc2)[C@@H]1CN(CC)C(C)=O	98*	31	9	-4	18	-3	13
CCCNC(=O)N(C)C[C@H]1Oc2cc(C#Cc3cccc(F)c3)ccc2S(=O)(=O)N([C@@H](C)CO)C[C@H]1C	114*	-34	-10	102*	105*	34	51*
Cc1ccccc1S(=O)(=O)NCC[C@@H]1CC[C@H](NC(=O)C2CCCCC2)[C@H](CO)O1	-67	-7	1	x	x	x	x
C[C@@H]1CN([C@H](C)CO)C(=O)Cc2cc(NC(=O)Nc3cccc4ccccc34)ccc2O[C@H]1CN(C)Cc1ccc2c(c1)OCO2	u	8	-3	107*	53	22	22
C[C@@H]1CCCCO[C@H](CN(C)C(=O)Nc2ccccc2)[C@@H](C)CN([C@@H](C)CO)C(=O)c2cc(NS(=O)(=O)c3cn(C)cn3)ccc2O1	27	7	-3	x	x	x	x
CC(C)CC#Cc1ccc2c(c1)O[C@H](CN(C)Cc1cccnc1)[C@H](C)CN([C@H](C)CO)S2(=O)=O	106*	x	-2	104*	82	32	103*
Cc1noc(C)c1S(=O)(=O)N(C)C[C@H]1OCCCC[C@@H](C)Oc2ccc(NC(=O)Nc3cccc4ccccc34)cc2C(=O)N([C@@H](C)CO)C[C@H]1C	113*	-73	0	102*	60	-6	-35
OC[C@H]1[C@H](c2ccc(/C=C/c3ccccc3)cc2)[C@@H]2CN(Cc3cccnc3)CCCCN12	104*	-71	12	108*	65	0	104*
COc1ccccc1CNC(=O)C[C@H]1CC[C@H]2[C@@H](COC[C@@H](O)CN2Cc2ccccc2)O1	x	12	2	x	x	x	x
C[C@@H]1CN([C@H](C)CO)C(=O)c2cc(NC(=O)Cc3cn(C)c4ccccc34)ccc2O[C@@H]1CN(C)C(=O)Nc1ccc2c(c1)OCO2	-77	-28	9	x	x	x	x
O=C(C[C@@H]1C[C@@H]2c3cc(NC(=O)Nc4ccccc4)ccc3O[C@@H]2[C@@H](CO)O1)NCc1cccnc1	19	-11	0	x	x	x	x
Cc1ccc(S(=O)(=O)N(C)C[C@@H]2OCCCC[C@H](C)Oc3ccc(NS(=O)(=O)c4c(C)noc4C)cc3C(=O)N([C@@H](C)CO)C[C@@H]2C)cc1	43	-59	-11	x	x	x	x
CC(C)C#Cc1cnc2c(c1)C(=O)N([C@H](C)CO)C[C@H](C)[C@@H](CN(C)C(=O)C1CCC1)O2	22	x	9	x	x	x	x
COc1cccc(-c2ccc3c(c2)[C@@H]2[C@@H](CCN2C(=O)CC2CC2)[C@H](CO)N3C)c1	5	-18	21	x	x	x	x
C[C@H](CO)N1C[C@H](C)[C@@H](CN(C)S(=O)(=O)c2ccc(F)cc2)Oc2ccc(NC(=O)c3ccncc3)cc2CC1=O	-176	23	-3	x	x	x	x
C[C@H](CO)N1C[C@H](C)[C@H](CN(C)C(=O)Nc2cccc3ccccc23)OCCCC[C@H](C)Oc2ccc(NS(=O)(=O)c3ccc(Cl)cc3)cc2C1=O	96*	-14	5	101*	63	-4	1
CC(C)NC(=O)N(C)C[C@@H]1OCCCC[C@@H](C)Oc2ccc(NC(=O)CCC(F)(F)F)cc2C(=O)N([C@@H](C)CO)C[C@@H]1C	61	12	1	x	x	x	x
C[C@@H]1CCCCO[C@@H](CN(C)C(=O)Nc2ccc(C(F)(F)F)cc2)[C@H](C)CN([C@@H](C)CO)C(=O)c2cc(NC(=O)CCC(F)(F)F)ccc2O1	101*	6	6	106*	35	25	7
CCCNC(=O)N(C)C[C@@H]1Oc2cc(-c3ccc(C)cc3)ccc2S(=O)(=O)N([C@@H](C)CO)C[C@@H]1C	-1	-19	7	x	x	x	x
COCC(=O)N(C)C[C@H]1Oc2ncc(C#Cc3ccccc3)cc2C(=O)N([C@H](C)CO)C[C@H]1C	-53	-5	-4	x	x	x	x
SMILES	T cruzi growth-1	Pf Dd2 inh	C diff growth	T cruzi growth-2	T cruzi growth-3	3T3 cytotox	3T3 cytotox 2
O=C(C[C@H]1CC[C@@H]2[C@H](COC[C@@H](O)CN2Cc2ccccc2)O1)N1CCOCC1	58	5	3	x	x	x	x
N#Cc1cccc(-c2ccc3c(c2)[C@@H]2[C@@H](CCN2S(=O)(=O)c2ccccc2F)[C@H](CO)N3)c1	108*	23	-1	106*	87	46*	92*
CCCNC(=O)N1CC2(C1)CN(C(=O)CCC)[C@@H](CO)c1[nH]c3cc(OC)ccc3c12	x	44	1	x	x	x	x
C[C@@H](NC(=O)C[C@H]1C=C[C@H](NC(=O)CN2CCOCC2)[C@@H](CO)O1)c1ccccc1	24	15	x	x	x	x	x
COCC(=O)Nc1ccc2c(c1)C(=O)N(C)C[C@H](OC)[C@H](C)CN(Cc1ccccc1F)[C@H](C)CO2	57	-46	x	x	x	x	x
CCCN(C)C[C@@H]1Oc2ncc(C#CC3CC3)cc2C(=O)N([C@H](C)CO)C[C@@H]1C	37	-56	11	x	x	x	x
CC(C)C#Cc1cnc2c(c1)C(=O)N([C@@H](C)CO)C[C@@H](C)[C@@H](CN(C)C(=O)C1CCC1)O2	30	x	6	x	x	x	x
C[C@@H]1CCCCO[C@H](CN(C)S(=O)(=O)c2ccc(Cl)cc2)[C@@H](C)CN([C@@H](C)CO)C(=O)c2cc(NC(=O)Cc3ccccc3)ccc2O1	105*	-68	-5	105*	87	-16	46*
C[C@@H]1CN([C@@H](C)CO)S(=O)(=O)c2ccc(C3=CCCCC3)cc2O[C@H]1CN(C)Cc1ccncc1	114*	-62	-2	95*	107*	46*	95*
CN1c2ccc(-c3ccc(F)cc3)cc2[C@@H]2[C@@H](CCN2C(=O)c2ccncc2)[C@H]1CO	93	34	-9	x	x	x	x
